Test results reported in PubChem BioAssay AID1558 (National Center for Advancing Translational Sciences (NCATS), 2009).
“And” between values parts separate entries of the source, which are not always exact repeats. Equal entries are not always repeated. Inconclusive results are not listed. Some compounds were tested as several samples or in several runs, with calls that do not always agree. The source made the active and inactive calls. Calls follow the shape of the dose curve; as a rule, active = well fitted inhibition curve with a large enough effect; inconclusive = small, poorly fitted or top-dose-only effect; inactive = flat fitted curve, though single readings scatter.

Molecular target: Microtubule-associated protein tau (Homo sapiens) (UniProt P10636)
Sequence (P10636 561-689 P618L limits assumed): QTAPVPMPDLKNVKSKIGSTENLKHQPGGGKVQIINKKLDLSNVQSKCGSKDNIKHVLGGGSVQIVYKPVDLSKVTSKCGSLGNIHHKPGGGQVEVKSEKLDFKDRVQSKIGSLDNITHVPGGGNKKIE
Assay: Confirmation Concentration-Response Assay for Inhibitors of Tau Fibril Formation, Thioflavin T Binding
Conditions: recombinant tau K18 P301L (four-repeat tau fragment) heparin fibrillization, ThT fluorescence; series mostly up to 100 µM
Text: NIH Molecular Libraries Probe Production Network [MLPCN] NIH Chemical Genomics Center [NCGC] MLPCN Grant: X01 MH083262-01 Assay Provider: Carlo Ballatore, University of Pennsylvania NCGC Assay Overview: The microtubule-associated protein tau is an abundant protein in the axons of neurons that stabilizes microtubules. With its ability to modulate microtubule dynamics, tau contributes directly or indirectly, to key structural and regulatory cellular functions. Particularly important is the influence tau exerts on axonal transport, which allows signaling molecules, trophic factors and other essential cellular constituents to travel along the axons. Under pathological conditions, tau becomes sequestered into insoluble aggregates called neurofibrillary tangles. This phenomenon is believed to have pathological consequences by promoting axonal transport deficits that ultimately lead to synaptic dysfunction and neuronal loss. To identify inhibitors of tau aggregation, a heparin-induced tau fibril formation assay was used that employed a recombinantly expressed fragment of tau, K18 (Q242-E372), bearing a P301L mutation (Gustke et al. 1994; Hong et al. 1998). This assay monitors tau fibrillization by Thioflavin T (ThT) fluorescence. Gustke, N., B. Trinczek, et al. (1994). "Domains of tau protein and interactions with microtubules." Biochemistry 33(32): 9511-22. Hong, M., V. Zhukareva, et al. (1998). "Mutation-specific functional impairments in distinct tau isoforms of hereditary FTDP-17." Science 282(5395): 1914-7. Li, W. and V. M. Lee (2006). "Characterization of two VQIXXK motifs for tau fibrillization in vitro." Biochemistry 45(51): 15692-701. von Bergen, M., S. Barghorn, et al. (2001). "Mutations of tau protein in frontotemporal dementia promote aggregation of paired helical filaments by enhancing local beta-structure." J Biol Chem 276(51): 48165-74.
For screening, 2 uL/well human K18 P301L (15 uM unlabeled and 0.24 uM Alexa 594-labeled tau, final concentrations) in reagent buffer (100 mM sodium acetate pH 7) was dispensed into black solid 1536-well plates (Grenier) using a solenoid-based dispenser. Following transfer of 23 nL compound or DMSO vehicle by a pin tool, 2 uL/well heparin (20 uM final concentration) in reagent buffer was added and the plate centrifuged 15 s at 1000 RPM. Plates were incubated 6 hr at 37 C and then 1 uL/well ThT (30 uM final concentration) was added. After a 1 hr ambient incubation, the plates were read by an Envision (Perkin Elmer) to monitor ThT fluorescence (450/8 nm excitation and 510/23 nm emission). Keywords: NIH Roadmap, MLPCN, MLI, MLSMR, NCGC, qHTS, tau, tauopathies, Alzheimer's disease, fibril, neurodegeneration, aggregation

Structure (SMILES) | Potency
O=C(Nc1nc2ccc(S(=O)(=O)N3CCCC3)cc2s1)c1ccc(F)cc1 | inactive
CCOC(=O)c1c(N)sc2c1CCOC2 | inactive
CCOC(=O)c1nn(-c2ccccc2)c(=O)c2c(N)scc12 | 3.98 µM (active) and 7.94 µM (active)
COC(=O)c1c(NC(=O)CCCOc2ccc(C)cc2)sc2c1C(C(=O)OC)CC2 (stereo not given) | 3.55 µM (active)
COc1ccc(Cl)cc1NC(=O)c1c(NCc2sccc2C)sc2c1CCCC2 | 1 µM (active)
O=C(Cc1ccccc1)Nc1sc2c(c1C(=O)Nc1ccc(Cl)cc1)CCOC2 | inactive
CCOC(=O)c1nn(-c2ccc(F)cc2)c(=O)c2c(N)scc12 | 5.01 µM (active)
O=C(NCc1cccnc1)C1CCN(S(=O)(=O)c2cccs2)CC1 | inactive
COC(=O)C1CCc2sc(NC(=O)Cc3ccccc3)c(C(=O)Nc3ccc(Cl)cc3)c21 (stereo not given) | inactive
Nc1scc2c(C(=O)NCc3ccccc3)nn(-c3ccccc3)c(=O)c12 | 7.08 µM (active)
Cc1ccc(N(C)S(=O)(=O)c2nnc(NC(=O)C3CCCCC3)s2)cc1 | inactive
COc1ccc(CNC(=O)Cn2nc(C)n3cccc3c2=O)cc1 | inactive
CCOC(=O)c1nn(-c2cccc(C(F)(F)F)c2)c(=O)c2c(N)scc12 | 0.891 µM (active)
COC(=O)c1c(N)sc2c1C(C(=O)OC)CC2 (stereo not given) | inactive
O=C(Cc1ccccc1)Nc1sc2c(c1C(=O)Nc1cccc(Cl)c1)CCCC2 | inactive
O=C(Cc1ccccc1)Nc1sc2c(c1C(=O)Nc1ccc(Cl)cc1)CCCC2 | 1 µM (active) and inactive
O=C(NCCCO)Nc1ccc2nc(-c3ccco3)c(-c3ccco3)nc2c1 | 3.16 µM (active)
NC[C@@H](O)c1ccc(O)c(O)c1 | inactive
CC(=O)Nc1nc(C)c(-c2csc(Nc3cccc([N+](=O)[O-])c3)n2)s1 | 3.55 µM (active)
COc1ccc(S(=O)(=O)Nc2cc(Sc3ncn[nH]3)c(O)c3ccccc23)cc1 | 2.82 µM (active)

Structure (SMILES) | Potency
S=C1Cc2ccccc2N1 | 0.631 µM (active)
Nc1cc(-c2ccncc2)c[nH]c1=O | 10 µM (active)
Nc1scc2c(CO)nn(-c3ccccc3)c(=O)c12 | 3.98 µM (active)
CN(C(=S)Nc1cccnc1)c1ccc(O)cc1 | 10 µM (active)
NC(=O)c1nn(-c2ccccc2)c(=O)c2c(N)scc12 | 4.47 µM (active)
Nc1scc2c(C(=O)O)nn(-c3ccccc3)c(=O)c12 | 6.31 µM (active)
CCc1ccc(S(=O)(=O)Nc2cc(SCC(=O)O)c(O)c3ccccc23)cc1 | 5.62 µM (active)
O=C(Nc1cccc(-c2nc3ccccc3o2)c1)c1cc([N+](=O)[O-])ccc1N1CCOCC1 | inactive
Cn1ncc(Cl)c1C(=O)Nc1cccc(Cl)c1 | 44.7 µM (active)
COc1ccc(NC(=O)c2c(NC(=O)Cc3ccccc3)sc3c2CCCC3)cc1 | inactive
CCOC(=O)c1nn(-c2ccc(OC)cc2)c(=O)c2c(N)scc12 | 631 nM (active) and 3.16 µM (active)
CC(C)c1ccc(NS(=O)(=O)c2ccc3[nH]cc(C(=O)NCCc4ccccc4)c(=O)c3c2)cc1 | inactive
CCN(c1ccccc1)S(=O)(=O)c1nnc(NC(=O)C(C)(C)C)s1 | inactive
CCOC(=O)c1ccc(S(=O)(=O)Nc2nc3cc(S(=O)(=O)NC4=NCCCCC4)ccc3s2)cc1 | 10 µM (active)
O=C(Nc1ccccc1)Nc1ccccc1 | inactive
CCOC(=O)c1nn(-c2ccccc2)c(=O)c2c(NC(=O)c3ccccc3)scc12 | inactive
COc1ccc(NC(=O)Cn2cc(S(=O)(=O)N3CCN(c4ccccc4F)CC3)c3ccccc3c2=O)cc1Cl | inactive
Cc1ccc(C(=O)Nc2nc(=O)n(C(=O)CC(C)C)s2)cc1 | inactive
NC[C@H](O)c1ccc(O)c(O)c1 | 5.62 µM (active)
Cc1ccc(N2C(=O)SC(Cc3ccccc3)C2=O)cc1 (stereo not given) | inactive
